Sampled rows, rich in hits. Any-hit rate of the full collection: about 2.9%.
PLC-gamma1 inh = PLC-gamma1 enzyme inhibitors, primary screen, biochemical, fluorescence, purified enzyme; fluorogenic substrate; AID 720700, 2013; actives 0.84% (n = 370,000); inhibition, % at 12.2 µM
Target sequence (P19174 whole entry, looked up): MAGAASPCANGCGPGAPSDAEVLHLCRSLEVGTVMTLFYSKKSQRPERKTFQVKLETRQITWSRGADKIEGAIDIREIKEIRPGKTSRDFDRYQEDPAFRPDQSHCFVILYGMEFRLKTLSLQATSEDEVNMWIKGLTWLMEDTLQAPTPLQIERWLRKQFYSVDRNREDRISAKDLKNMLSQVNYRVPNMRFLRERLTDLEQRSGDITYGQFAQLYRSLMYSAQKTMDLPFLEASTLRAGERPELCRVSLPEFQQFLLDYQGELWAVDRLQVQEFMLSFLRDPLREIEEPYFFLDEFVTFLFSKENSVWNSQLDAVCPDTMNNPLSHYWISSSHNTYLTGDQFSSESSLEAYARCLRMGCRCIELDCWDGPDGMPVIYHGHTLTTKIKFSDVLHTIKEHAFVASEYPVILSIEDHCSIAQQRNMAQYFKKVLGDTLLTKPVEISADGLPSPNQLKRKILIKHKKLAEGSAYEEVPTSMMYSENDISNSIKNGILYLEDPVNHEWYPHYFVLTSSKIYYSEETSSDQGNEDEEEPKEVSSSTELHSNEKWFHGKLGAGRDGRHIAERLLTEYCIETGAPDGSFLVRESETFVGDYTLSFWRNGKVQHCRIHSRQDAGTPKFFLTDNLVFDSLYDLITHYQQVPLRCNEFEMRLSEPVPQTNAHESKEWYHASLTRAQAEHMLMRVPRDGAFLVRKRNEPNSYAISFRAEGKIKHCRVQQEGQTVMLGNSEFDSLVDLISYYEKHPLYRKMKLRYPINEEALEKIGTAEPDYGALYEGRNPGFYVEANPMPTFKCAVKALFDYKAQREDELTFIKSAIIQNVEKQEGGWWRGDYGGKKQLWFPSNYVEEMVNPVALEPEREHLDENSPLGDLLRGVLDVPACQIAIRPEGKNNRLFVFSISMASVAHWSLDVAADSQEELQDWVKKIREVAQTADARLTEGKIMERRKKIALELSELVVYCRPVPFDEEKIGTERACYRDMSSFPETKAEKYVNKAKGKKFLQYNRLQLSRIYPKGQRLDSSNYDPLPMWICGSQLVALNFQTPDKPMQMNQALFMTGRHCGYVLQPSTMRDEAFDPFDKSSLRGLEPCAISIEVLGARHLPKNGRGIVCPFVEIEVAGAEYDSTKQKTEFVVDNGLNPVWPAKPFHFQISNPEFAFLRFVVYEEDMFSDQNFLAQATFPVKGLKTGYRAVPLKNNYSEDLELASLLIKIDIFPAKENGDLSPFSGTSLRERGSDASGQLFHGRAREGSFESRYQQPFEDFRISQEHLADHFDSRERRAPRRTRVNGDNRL
proKLK7 act = proKLK7 zymogen activators, primary screen, biochemical, fluorescence intensity; Kallikrein-7 (Homo sapiens), P49862; purified proKLK7, EDANS-DABCYL substrate fluorescence; 100% is mature enzyme control, 0% vehicle; activation, % at 7 µM; actives 0.9% (n = 370,000);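 active = activation above the mean of all tested compounds plus 3 SD, computed per campaign excluding outliers beyond control limits, cut at about 13% in these data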
ADAM17 inh = ADAM17 inhibitors, primary screen, biochemical, QFRET | Disintegrin and metalloproteinase domain-containing protein 17 (Homo sapiens), P78536 | recombinant ADAM17, EDANS/DABCYL FRET peptide cleavage | inhibition, % at 6.95 µM | actives 0.83% (n = 370,000);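 active = inhibition above the mean of compounds lying between control limits plus 3 SD, set per campaign, cut at about 8.5% in these data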;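 also: 0% = DMSO-only wells as the low control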
ADAM10 inh = human ADAM10 inhibitors, primary screen, biochemical, QFRET, HTS; Disintegrin and metalloproteinase domain-containing protein 10 (Homo sapiens), O14672; recombinant ADAM10, EDANS/DABCYL FRET peptide cleavage, 3 h; inhibition, % at 7 µM; actives 0.62% (n = 370,000); AID 720582, 2013;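 active = inhibition above a per-campaign cutoff equal to the mean of compounds falling between control-based bounds plus 3 SD, cut at about 20% in these data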;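 also: 0% = DMSO wells while the 100% control is not disclosed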
PLCb3 inh = human PLC-beta3 inhibitors, primary screen, biochemical, fluorescence. 1-phosphatidylinositol 4,5-bisphosphate phosphodiesterase beta-3 (Homo sapiens), Q01970. Purified PLC-beta3, fluorogenic substrate. inhibition, % at 12.2 µM. actives 0.18% (n = 370,000). AID 720704, 2013; in the data active = inhibition above about 11%;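 also: 0% = median of compound wells on plate and 100% = full blocker control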
PLCg1 ctr = PLC-gamma1 enzyme inhibitors, counter-screen for PLC-beta3 inhibitor project, biochemical, fluorescence; actives 3.1% (n = 3,300); purified PLC-gamma1, fluorogenic substrate; inhibition, % at 12.3 µM; shares compounds with PLC-gamma1 inh
PLCb3 confirm = PLC-beta3 inhibitor confirmation, biochemical, fluorescence, purified enzyme. shares compounds with PLC-gamma1 inh. fluorogenic substrate fluorescence. inhibition, % at 12.3 µM. actives 1% (n = 3,300); in the data active = inhibition above about 11%
Active calls of the source: *; i = inactive; nt = no result shown. Rule as the data show it, unless noted: active = inhibition above about 9.5%; inactive = the rest.

SMILES	PLC-gamma1 inh	proKLK7 act	ADAM17 inh	ADAM10 inh	PLCb3 inh	PLCg1 ctr	PLCb3 confirm
C[C@@H]1CN([C@@H](C)CO)C(=O)CCCn2cc(nn2)CO[C@H]1CN(C)C(=O)Nc1ccc(N2CCN(C)CC2)cc1	-2	0	-5	-15	-5	nt	nt
COc1cccc(-c2ccc(NC(=O)C3CCCN(Cc4cccc(C)n4)C3)cc2)c1 (stereo not given)	-2	0	0	10	-1	nt	nt
COc1ccccc1C(=O)N(C)c1nnc(-c2ccccc2)s1	9.7*	1	4	13	4	-1	2
Cc1ccc(C)c(Cn2c(C(C)O)nc3ccccc32)c1 (stereo not given)	11*	1	1	3	2	-1	3
c1ccc(Cn2nnc3ccccc32)cc1	3	0	-2	8	-2	nt	nt
CCN(C(=O)CSc1nnc(-c2cccnc2)n1Cc1ccco1)c1ccccc1C	-1	0	-4	-5	0	nt	nt
CCOC(=O)N1CCN(C(=O)COc2ccccc2Cl)CC1	9.5*	0	3	5	10	1	3
CC1CN(c2ccc(Cl)cc2)c2nc3c(c(=O)[nH]c(=O)n3C)n2C1 (stereo not given)	10*	0	-3	-6	-5	-2	0
O=C(NCCc1ccccc1)c1[nH]c(C(F)(F)F)nc1-c1ccccc1	0	1	1	-15	-1	nt	nt
O=C(Nc1ccc(F)cc1)OCc1cn(Cc2c(F)cccc2F)nn1	-1	0	-2	3	-3	nt	nt
COc1ccccc1C1C=C(c2ccc(Cl)cc2)Nc2nc(N3C(=O)CCC3=O)nn21 (stereo not given)	-493	6	-34	-112	i	nt	nt
COc1ccc(-n2cc(COC(=O)NCCc3ccccc3)nn2)cc1	-2	0	-3	-1	-1	nt	nt
CC(C)(C)OC(=O)N1CCC[C@H]1C(=O)N1CCC[C@H]1C(=O)NCc1ccncc1	12*	0	2	11	4	-4	-73
CNc1oc(-c2ccccc2)nc1C#N	-495	-14	-318	i	i	nt	nt
COC(=O)c1cc(-c2c(C)oc3cc(O)ccc3c2=O)c(C)o1	-466	-12	-296	i	i	nt	nt
CCOc1ccc(N(CC(=O)NCCc2ccccc2)C(=O)c2csnn2)cc1	11*	1	-1	-10	-6	3	0
CC(C)NC(=S)N/N=C1\CCCCc2ccccc21	0	1	-2	2	1	nt	nt
Cn1c(=O)c2c(nc(N3CCN(c4ccccn4)CC3)n2Cc2ccc(Cl)cc2Cl)n(C)c1=O	11*	0	4	12	7	4	1
O=C(Nc1ccc(SC(F)F)cc1)C1=CC=CN2CCS(=O)(=O)N=C12	-10	0	-4	-6	-14	nt	nt
COc1ccccc1NC(=O)OCCN1CCCC12CCC(c1ccccc1)CC2 (stereo not given)	-2	nt	-2	-6	-1	nt	nt
Cc1cccc(OCC(=O)N(C)CCc2ccccn2)c1	8	0	3	6	11*	-4	1
COc1ccc(OC)c(NC(=O)CC2SC(=Nc3ccc(F)cc3)N(CCC3=CCCCC3)C2=O)c1 (stereo not given)	11*	-1	6	11	4	1	-4
Cc1oc2c(CN3CCCCC3C)c(O)ccc2c(=O)c1-c1ccc(Br)cc1 (stereo not given)	i	10	-358	i	i	nt	nt
O=C(NCCN1C(=O)CSC1=O)C1CC(=O)N(c2ccccc2)C1 (stereo not given)	10*	-1	-3	-5	2	-6	-1
COc1ccc(/C=N/N2CCN(C)CC2)cc1O	11*	0	-1	-7	3	5	1
SMILES	PLC-gamma1 inh	proKLK7 act	ADAM17 inh	ADAM10 inh	PLCb3 inh	PLCg1 ctr	PLCb3 confirm
Cc1cccc(OCC(O)Cn2c(=N)n(Cc3ccccc3)c3ccccc32)c1 (stereo not given)	12*	0	-18	9	1	0	-6
OCCC1CN(Cc2cccc3nonc23)CCN1Cc1ccsc1 (stereo not given)	10*	0	-4	6	3	1	0
CCCCCCCOC(=O)C[N+](C)(C)CCOC1CC2CCC1(C)C2(C)C (stereo not given)	9.9*	-1	4	5	1	-6	-11
O=C(NC(=S)NCC1CCCO1)c1cccc([N+](=O)[O-])c1 (stereo not given)	9.6*	0	2	5	12*	-1	2
CCOC(=O)c1oc2ccccc2c1COC(=O)C(C)NC(=O)c1ccco1 (stereo not given)	10*	-1	7	-7	1	2	5
COc1ccc(CNC(=O)C(C)Cc2ccccc2)cc1O (stereo not given)	12*	0	7	14	7	-5	-3
C[C@H](CO)N1C[C@H](C)[C@@H](CN(C)S(=O)(=O)c2cccs2)Oc2ccc(NC(=O)Nc3ccc4c(c3)OCO4)cc2C1=O	-4	0	3	0	-2	nt	nt
COc1ccccc1NC(=O)Nc1ccc2c(c1)OCCO2	2	0	6	7	12*	-1	1
Nc1cc(=O)[nH]c(SCC(=O)NC2CCCCCCC2)n1	9.6*	0	-2	-1	-3	-10	-1
COc1ccc(S(=O)(=O)N(C)CC(=O)Nc2ccc(F)cc2)cc1	7	1	4	4	11*	-2	1
CC(=O)NC(Cc1ccc(F)cc1)C(=O)NC1CCN(C(=O)Nc2cccc(C)c2)CC1 (stereo not given)	10*	0	0	-20	-5	6	3
O=C(CCCN1C(=O)/C(=C/c2ccccc2Cl)SC1=S)NNC(=O)c1ccccc1	-2	0	-1	-4	-3	nt	nt
O=C(Nc1ccc(Cl)cc1)c1cccs1	0	1	-1	-2	5	nt	nt
COc1ccc(CCN(C)C2CCCN(C(=O)CCC(F)(F)F)C2)cc1OC (stereo not given)	9.6*	0	-1	13	-8	-1	-3

Bioassay records as filed in PubChem BioAssay.
